# Data from PubChem BioAssay (NCATS).
# Inconclusive results are not listed. A call without a number means that no potency is given here. Activity calls are given as the source filed them. Calls follow the shape of the dose curve; as a rule, active = well fitted curve in the direction sought with a large enough effect; inconclusive = small, poorly fitted or top-dose-only effect, or another doubt; inactive = no such curve, though single readings can be large; an effect the other way counts as inactive or inconclusive.
# Assays:
# [1] = qHTS to identify inhibitors of the type 1 interferon - major histocompatibility complex class I in skeletal muscle: primary screen against the NCATS LOPAC collection (AID 1347405);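 also: lytic HiBiT luminescence reporting HLA-B protein level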; also: potency is read from the fitted curve at half-maximal effect
# Procedure, shortened: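 Immortalized human C25cl48 myoblasts with HiBiT knocked into endogenous HLA-B*08:01 were stimulated with 4.0 ng/ml IFN-beta and given compounds in a 7-point, 1:4.3 titration from 46 uM final; after 24 hrs, lytic HiBiT luminescence was read.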
# [2] = qHTS for inhibitors of adenylyl cyclases using a fission yeast platform: a pilot screen against the NCATS LOPAC library (AID 1347410)
# Procedure, shortened: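 Fission yeast qHTS: CHP2027 cells (AC9-GNAS-PDE4D2, fbp1-GFP), 5x10^6 cells/mL working density, EMM + His/Lys/Ura; LOPAC at up to 57 µM final; 18 h dark, 30C; GFP by laser cytometry. DPI positive control, DMSO vehicle.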
# [3] = qHTS to identify inhibitors of the type 1 interferon - major histocompatibility complex class I in skeletal muscle: primary screen against the NCATS Mechanism Interrogation Plate v5.0 (MIPE) Libary (AID 1347411); also: nearly all actives have a fitted effect of over 65% in size
# Procedure, shortened: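 Immortalized human C25cl48 myoblasts with HiBit knocked into endogenous HLA-B*08:01 were stimulated with 4.0 ng/ml IFN-beta and exposed to compounds (11-point 1:3 titration, top 46 uM final) for 24 hrs at 37 C; HiBiT lytic luminescence measured.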
# [4] = Validation qHTS assay for inhibitors of Activation Induced Cytidine Deaminase (AID): UDG Counterscreen signal (AID 1347427)
# Procedure, shortened: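 Counterscreen read of UDG activity (2 U/mL, 4/3x) in the FRET deamination format with AID (1 uM, 4/3x), DJC20/DJC23 substrates (250 nM, 4x), 4 h at room temperature. NaOH stop, fluorescence at 560 ex/665 em.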
# [5] = qHTS for activators of dead-cell proteases activity screened against the NCATS CANVASS Library (AID 1347392);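 also: luminescence from protease leaking out of membrane-damaged cells cleaving impermeant substrate; rising signal means more cytotoxicity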
# Procedure, shortened: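 Compounds are pin-transferred onto attached HepG2 cells, giving 11 final concentrations. After 5 h at 37C, AAF-aminoluciferin reagent is added and luminescence is recorded at room temperature.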
# [6] = qHTS for inhibitors of ER calcium dysfunction: SERCaMP assay screened against the NCATS CANVASS Library (AID 1347393);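 also: series mostly up to about 77 µM; lower secreted reporter signal means inhibitor of ER calcium depletion; nearly all actives have a fitted effect of over 40% in size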
# From the text: Natural products and their derivatives continue to be wellsprings of nascent therapeutic potential. However, many laboratories have limited resources for biological evaluation, leaving their previously isolated or synthesized compounds largely or completely untested. To address this issue, the Canvass library of natural products was assembled (https://tripod.nih.gov/canvass), in collaboration with academic and industry researchers, for quantitative high-throughput screening (qHTS) across a diverse set of cell-based and biochemical assays. The pure (>85% purity by liquid chromatography/mass spectrometry [LC/MS]) Canvass library of 346 natural products were submitted by 45 academic laboratories and companies around the world. We collected pure natural products to circumvent deconvolution and structure elucidation due to time and resource limitations. The library was formatted into 1536-well plates and evaluated in 50 qHTS (in an 11-pnt concentration series) bioassays with broad scope of disease-relevant mechanisms. The resulting data set from 50 different assays was then systematically analyzed to identify overall trends and specific natural products with interesting biological activities. […]
# SERCaMP assay protocol: 1. […] Luminescence signal was obtained via the ViewLux plate reader (Perkin Elmer) using the clear emission filter and 1x binning, 5 seconds exposure settings.
# [7] = Vero-766 cells viability qHTS against the NCATS CANVASS Library: Counterscreen for Zika virus inhibition assay (AID 1347394); also: series mostly up to about 46 µM; nearly all actives have a fitted effect of over 60% in size
# Procedure, shortened: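 Vero 766, no virus; 1000 cells/well; o/n attach; cpd 11-pt; 72 h, 37C, 5% CO2; CTG luminescence; cell-free media wells = 100% inhibition.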
# [8] = qHTS for inhibitors of Wild type Zika virus screened against the NCATS CANVASS Library (AID 1347396);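 also: ATP luminescence of surviving cells so rescue from viral cell killing; series mostly up to about 46 µM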
# Procedure, shortened: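 Vero 766 (African green monkey) cells, 1000 per well, attached overnight, then compounds were added in an 11-point series before wild-type Zika virus infection. After 72 h at 37C, cell viability was read as CellTiter Glo luminescence.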
# [9] = Viability qHTS for inhibitors of the SERCaMP assay screened against the NCATS CANVASS Library (AID 1347400); also: series mostly up to about 92 µM; nearly all actives have a fitted effect of over 70% in size
# Procedure, shortened: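 SH-SY5Y-GLuc SERCaMP MJH297-derived cells (1000 cells/well) were pre-incubated 4 h at 37C, then exposed to compounds for 48 h. Viability was read as CellTiter-Glo luminescence; bortezomib served as positive control.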
# [10] = Redox Reaction Profiling qHTS: Assay Interference Panel against the NCATS CANVASS Library (AID 1347401)
# Procedure, shortened: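 Cell-free redox surrogate: 5 uM resazurin + 200 uM DTT, 50 mM HEPES pH 7.3/50 mM NaCl; cpds pinned, 11-pt qHTS; Ex525/Em598 read t0 and t=15 min, dark.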
structure (smiles),measurement,setting,value
C=C1C[C@@]23CC[C@H]4[C@@](C)(CCC[C@@]4(C)C(=O)OC4OC(CO)C(O)C(O)C4O)[C@@H]2CC[C@]1(OC1OC(CO)C(O)C(O)C1OC1OC(CO)C(O)C(O)C1O)C3 (stereo partly specified),Potency,[1],inactive
same,outcome,[2],inactive
CCCc1c(OCCCOc2ccc(OCC(=O)O)cc2)ccc(C(C)=O)c1O,Potency,[1],inactive
same,outcome,[2],inactive
same,outcome,[3],inactive
same,Potency,[4],inactive
COC(=O)C(C)(N)Cc1ccc(O)cc1 (stereo unspecified),Potency,[1],inactive
same,outcome,[2],inactive
O=c1[nH]c2cc(Cl)ccc2c(O)c1-c1ccc(Oc2ccccc2)cc1,Potency,[1],8.91 µM (active)
same,outcome,[2],inactive
[Li+],Potency,[1],inactive
same,outcome,[2],inactive
CN1CC(O)C(O)C(O)C1CO (stereo unspecified),Potency,[1],inactive
same,outcome,[2],inactive
Nc1ccc(-c2ccc3ccccc3n2)cc1,Potency,[1],inactive
same,outcome,[2],inactive
NC1C=CC=C(C(=O)O)C1 (stereo unspecified),Potency,[1],inactive
same,outcome,[2],inactive
O=C(O)c1cc2cc(F)ccc2[nH]1,Potency,[1],inactive
same,outcome,[2],inactive
Nc1ccc2c3c(cccc13)C(=O)NC2=O,Potency,[1],inactive
same,outcome,[2],inactive
COC(=O)[C@H](NC(=O)c1cc(-c2ccccc2)nc2ccccc12)c1ccccc1,Potency,[1],inactive
same,outcome,[2],inactive
COc1ccc(NC(=O)c2ccc(-c3ccc(-c4noc(C)n4)cc3C)cc2)cc1N1CCN(C)CC1,Potency,[1],25.1 µM (active)
same,outcome,[2],inactive
O=c1onc2cnc3ccccc3n12,Potency,[1],inactive
same,outcome,[2],inactive
COc1ccc2c(c1)c(CC(=O)O)c(C)n2C(=O)c1ccccc1,Potency,[1],inactive
same,outcome,[2],inactive
O=C1C2C=CC=CC2=NC(=S)N1CCN1CCC(=C(c2ccc(F)cc2)c2ccc(F)cc2)CC1 (stereo unspecified),Potency,[1],inactive
same,outcome,[2],inactive
O=C(O)Cc1c[nH]c2ccc(O)cc12,outcome,[5],inactive
same,outcome,[6],inactive
same,outcome,[7],inactive
same,outcome,[8],inactive
same,outcome,[9],inactive
same,outcome,[10],inactive
same,Potency,[1],inactive
same,outcome,[2],inactive
same,Potency,[4],inactive
CC(=O)NCCc1c[nH]c2ccc(O)cc12,outcome,[5],inactive
same,outcome,[7],inactive
same,outcome,[8],inactive
same,outcome,[9],inactive
same,Potency,[1],inactive
same,outcome,[2],inactive
same,Potency,[4],inactive
COc1cc(CC(=O)O)ccc1O,Potency,[1],inactive
same,outcome,[2],inactive
Nc1ncnc2c1nc(Sc1ccc(Cl)cc1)n2[C@H]1OC2COP(=O)(O)O[C@@H]2C1O (stereo partly specified),Potency,[1],inactive
same,outcome,[2],inactive
NCCCNCCCCNCCCN,Potency,[1],inactive
same,outcome,[2],inactive
COCc1nc2c([nH]1)c(=O)n(C)c(=O)n2CC(C)C,Potency,[1],inactive
same,outcome,[2],inactive
CCSC(=N)N,Potency,[1],inactive
same,outcome,[2],inactive
O=c1ccc2c(OCCCCc3ccccc3)c3ccoc3cc2o1,Potency,[1],inactive
same,outcome,[2],inactive
CCCn1c(=O)c2c(ncn2C)n(CCC)c1=O,Potency,[1],inactive
same,outcome,[2],inactive
OCC1NCC(O)C(O)C1O (stereo unspecified),Potency,[1],inactive
same,outcome,[2],inactive
O=c1cc(O)cc(/C=C/c2ccc(O)c(O)c2)o1,Potency,[1],inactive
same,outcome,[2],inactive
Nc1ccc(-c2nc3ccc(-c4nc5ccc(N)cc5[nH]4)cc3[nH]2)cc1,Potency,[1],inactive
same,outcome,[2],inactive
Nc1ccc(CCNc2ncnc3c2ncn3C2OC(CO)C(O)C2O)cc1 (stereo unspecified),Potency,[1],inactive
same,outcome,[2],inactive
CC(=O)[C@H]1CCC2C3CC=C4C[C@@H](OS(=O)(=O)O)CC[C@]4(C)C3CC[C@@]21C (stereo partly specified),Potency,[1],inactive
same,outcome,[2],inactive
CNC(=O)c1cc2c(cn1)[nH]c1ccccc12,Potency,[1],inactive
same,outcome,[2],inactive
CC(N)(Cc1ccc(O)c(O)c1)C(=O)O (stereo unspecified),Potency,[1],inactive
same,outcome,[2],inactive
C[C@]12C=CC(=O)C=C1CC[C@@H]1C2=CC[C@]2(C)[C@@H](C(=O)CN3CCN(c4cc(N5CCCC5)nc(N5CCCC5)n4)CC3)CC[C@@H]12,Potency,[1],inactive
same,outcome,[2],inactive
NCC(O)c1ccc(O)c(O)c1 (stereo unspecified),Potency,[1],inactive
same,outcome,[2],inactive
CN1CCN(c2nc3cc(C(F)(F)F)ccc3n3cccc23)CC1,Potency,[1],inactive
same,outcome,[2],inactive
COc1ccc(C(=O)NCc2cccnc2)cc1C(=O)NCc1cccnc1,Potency,[1],inactive
same,outcome,[2],inactive
CCCCCCCCCCCCCCSCC(=O)O,Potency,[1],inactive
same,outcome,[2],inactive
O=C(O)C1=CCCNC1,Potency,[1],inactive
same,outcome,[2],inactive
CC1=C(/C=C/C(C)=C/C=C/C(C)=C\C(=O)O)C(C)(C)CCC1,outcome,[3],inactive
Cn1cc(C(F)(F)F)nc1-c1ccc(OCC(O)CNCCOc2ccc(O)c(C(N)=O)c2)cc1 (stereo unspecified),Potency,[1],inactive
same,outcome,[2],inactive
same,Potency,[4],inactive
C[C@H]1CC2C3CCC4=CC(=O)C=C[C@]4(C)[C@@]3(Cl)[C@@H](O)C[C@]2(C)[C@@]1(O)C(=O)CO (stereo partly specified),Potency,[1],inactive
same,outcome,[2],inactive
same,Potency,[4],inactive
N=C(N)c1ccccc1,Potency,[1],inactive
same,outcome,[2],inactive
same,Potency,[4],inactive
CCCc1c(-c2ccc(O)cc2)nn(-c2ccc(O)cc2)c1-c1ccc(O)cc1,Potency,[1],inactive
same,outcome,[2],inactive
same,Potency,[4],inactive
NC/C=C\C(=O)O,Potency,[1],inactive
same,outcome,[2],inactive
same,Potency,[4],inactive
CC(C)[C@@H]1CC[C@@H](C)C[C@@H]1P(=O)(c1ccccc1)c1ccccc1,Potency,[1],inactive
same,outcome,[2],inactive
same,Potency,[4],inactive
O=C(O)c1ccccc1Nc1cccc(OCc2ccc3ccccc3n2)c1,Potency,[1],inactive
same,outcome,[2],inactive
same,Potency,[4],inactive
O=C(O)C1=CCCN(CCON=C(c2ccccc2)c2ccccc2)C1,Potency,[1],inactive
same,outcome,[2],inactive
same,Potency,[4],inactive
O=C(c1ccc2c(c1)OCCO2)N1CCCCC1,Potency,[1],inactive
same,outcome,[2],inactive
same,Potency,[4],inactive
C[C@H](O)C(=O)C1=Nc2c(nc(N)[nH]c2=O)NC1,Potency,[1],inactive
same,outcome,[2],inactive
same,Potency,[4],inactive
N[C@@H](Cc1ccc(F)cc1)C(=O)O,Potency,[1],inactive
same,outcome,[2],inactive
same,Potency,[4],inactive
NC1CONC1=O (stereo unspecified),Potency,[1],inactive
same,outcome,[2],inactive
same,Potency,[4],inactive
CCCn1c(=O)c2[nH]c(-c3ccc(S(=O)(=O)O)cc3)nc2n(CCC)c1=O,Potency,[1],inactive
same,outcome,[2],inactive
same,Potency,[4],inactive
NCCCCN,Potency,[1],inactive
same,outcome,[2],inactive
same,Potency,[4],inactive
